For experiment [1], the target named is Nicotinamide N-methyltransferase (Homo sapiens) (UniProt P40261). Briefly: Confirmatory Screen for Target Class Profiling of Small Molecule Inhibitors of Methyltransferases (AID 1745852). The settings on record: MTase-Glo luminescence, SAH detection, recombinant enzyme; measured here: NNMT max response; stronger effect = lower value.
The target of experiment [2] is Phenylethanolamine N-methyltransferase (Homo sapiens) (UniProt P11086). Described as above. The settings on record: MTase-Glo luminescence, SAH detection, recombinant enzyme; measured here: PNMT max response; stronger effect = lower value.
Experiment [3] concerns the target Metallo-beta-lactamase type 2 (Klebsiella pneumoniae) (UniProt C7C422). Briefly: qHTS to identify inhibitors of the New Delhi Metallo-beta-lactamase (NDM): assay validation screen against the NCATS LOPAC Collection (AID 1794843). Also: potency is read from the fitted curve at half-maximal effect. The settings on record: NDM-1 enzyme, nitrocefin hydrolysis, absorbance 485 nm; series mostly up to 38.4 µM. The procedure, abridged: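 Nitrocefin hydrolysis (50 uM substrate stock) by NDM-1, 2 nM final, was followed by 485 nm absorbance after compound preincubation; buffer was 50 mM HEPES pH 7.0, 1 uM ZnSO4, 0.01% Tween20.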

A short description of experiment [4]: NCATS anti-infectives library activity on HEK293 viability as a counter-qHTS vs the C. elegans viability qHTS (AID 1745854). Also: % is scaled to controls: 0 for no effect and ±100 for the full control effect. The note with it: HEK293 viability counter-screen; series mostly up to 83.3 µM. The method, boiled down: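 HEK293 cells, 1500 per well, exposed 24 hr at 37C in 5% CO2 to compounds in a 1:5 titration, up to 41.7 uM final. Viability read as CellTiter-Glo luminescence after 10 min at room temperature.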
For orientation: In qHTS, concentration-response curves come from the screen itself.

Experiment [5] in a line: NCATS anti-infectives library activity on the primary C. elegans qHTS viability assay (AID 1745855; calls by dose curve). The note with it: C. elegans worm area imaging, day 7; at 41.8 µM (top of the series) unless noted. The procedure, abridged: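 Viability is taken from GFP fluorescence of PE254-GFP-FLuc C. elegans imaged by laser cytometry over 7 days. Ten L1 worms per well grow at 21 °C on TOP10 E. coli capsules with titrated compound; levamisole marks toxicity.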

The nature of experiment [6]: Viability counterscreen for antagonist of constitutive androstane receptor (CAR) against the NCATS DSHEA and TCM libraries (AID 1794837).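 Also: compound exposure lasted 24 h before viability reading; 0% is about no effect.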 The settings on record: CAR reporter cell line viability counterscreen, qHTS; series mostly up to 40 µM. The method, boiled down:
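HepG2-CYP2B6-hCAR cells (2,500/well) were allowed to attach for 5 h, then exposed to compounds with 48 uM CITCO for 24 h at 37C. Viability was read by CellTiter-Fluor fluorescence after 1 h.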
On the technique in general: The purpose of a counterscreen is to sort out artefacts and off-target activity.

Experiment [7] can be described thus: Viability counterscreen for agonist of constitutive androstane receptor (CAR) against the NCATS DSHEA and TCM libraries (AID 1794838). Also: 0% is about no effect. The settings on record: HepG2 cell viability counterscreen, CAR agonist assay, co-treated with 0.75 µM CAR antagonist; series mostly up to 40 µM. The procedure, abridged: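 HepG2-CYP2B6-hCAR cells (2,500/well) attached 5 h, then got compounds plus 0.75 uM PK11195 final. After 24 h at 37C, viability read by CellTiter-Fluor fluorescence (Ex/Em 405/540 nm).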

Experiment [8] concerns the target Nuclear receptor subfamily 1 group I member 3 (Homo sapiens) (UniProt Q14994). Briefly: Primary qHTS for agonist of constitutive androstane receptor (CAR) against the NCATS DSHEA and TCM libraries (AID 1794839).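 Also: HepG2 cells expressing human CAR with a CYP2B6 reporter plus PK11195 antagonist; luciferase reporter luminescence read with ONE-Glo; 0% is about no effect.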 The note with it: CAR agonist reporter cells, qHTS luminescence, CAR antagonist co-added at 0.75 µM; series mostly up to 40 µM. The source says:
National Center for Advancing Translational Sciences (NCATS), Rockville, MD
National Institute of Health (NIH), Bethesda, Maryland
Dietary Supplements and Natural Products have minor oversight of their safety and efficacy. We assembled a collection of Dietary Supplements and Natural Products (DSNP) as well as Traditional Chinese Medicinal (TCM) Plant extracts, which were screened against an in vitro panel of assays, including a liver cytochrome p450 enzyme panel, CAR/PXR signaling pathways, and P-gp transporter assays, to assess their activity. This pipeline facilitated the interrogation of Natural Product-Drug Interaction (NaPDI) through prominent metabolizing pathways. In addition, we compared the activity profiles of the DSNP/TCM substances with those of an approved drug collection. Many of the approved drugs have well-annotated mechanisms of action (MOA) while the MOAs for most of the DSNP and TCM samples remain unknown. […] Overall, we highlight four significant bioactivity profiles (measured by p-values) as examples of this prediction. […]
8; Detector 1; Fluorescence intensity; ViewLux plate reader (excitation 405 nm, emission 540 nm). […]
11; Detector 2; Luminescence intensity; ViewLux. […]
8. Fluorescence intensity (Ex/Em = 405 nm/540 nm) is obtained using the ViewLux plate reader to determine cell viability. […]
10. Luminescence intensity is read using the ViewLux detector. […]

Experiment [9] is described as follows: HepG2 viability counterscreen (readout 2: ATP content) against the NCATS DSHEA and TCM libraries (AID 1794840).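 Also: HepG2 cells exposed to substances for about 24 h; 0% is about no effect.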 The settings on record: ATP content luminescence; series mostly up to 27.3 µM. The method, boiled down: (§1)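 HepG2 cells (1,000 cells/well) attached ~4 h, then treated ~24 h at 37C with substances. Protease activity read by GF-AFC (25 uM final, 30 min, Ex/Em 380/510 nm); ATP content then by CellTiter-Glo luminescence.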

A short description of experiment [10]: HepG2 viability counterscreen (readout 1: protease activity) against the NCATS DSHEA and TCM libraries (AID 1794841).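 Also: cells exposed to compounds for about 24 h before the protease read; 0% is about no effect.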 The settings on record: qHTS concentration series; series mostly up to 27.3 µM. The procedure, abridged: as §1

For 37 compounds, activity, Potency and outcome results are on record in PubChem BioAssay (NCATS).

The structures appear in SMILES notation. Inconclusive results are not listed. The source made the active and inactive calls. Unless noted, calls follow the shape of the dose curve; as a rule, active = well fitted curve in the direction sought with a large enough effect; inconclusive = small, poorly fitted or top-dose-only effect, or another doubt; inactive = no such curve, though single readings can be large; an effect the other way counts as inactive or inconclusive.

Chain of Metallo-beta-lactamase type 2 (Klebsiella pneumoniae) (C7C422 whole entry, looked up): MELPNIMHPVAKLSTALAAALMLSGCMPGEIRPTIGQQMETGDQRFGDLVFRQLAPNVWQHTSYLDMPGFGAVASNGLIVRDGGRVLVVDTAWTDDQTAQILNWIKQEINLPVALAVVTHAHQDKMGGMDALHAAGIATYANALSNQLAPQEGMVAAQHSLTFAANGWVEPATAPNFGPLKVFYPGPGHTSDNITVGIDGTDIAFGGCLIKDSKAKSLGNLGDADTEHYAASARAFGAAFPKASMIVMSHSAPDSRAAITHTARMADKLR
Chain of Nicotinamide N-methyltransferase (Homo sapiens) (P40261 whole entry, looked up): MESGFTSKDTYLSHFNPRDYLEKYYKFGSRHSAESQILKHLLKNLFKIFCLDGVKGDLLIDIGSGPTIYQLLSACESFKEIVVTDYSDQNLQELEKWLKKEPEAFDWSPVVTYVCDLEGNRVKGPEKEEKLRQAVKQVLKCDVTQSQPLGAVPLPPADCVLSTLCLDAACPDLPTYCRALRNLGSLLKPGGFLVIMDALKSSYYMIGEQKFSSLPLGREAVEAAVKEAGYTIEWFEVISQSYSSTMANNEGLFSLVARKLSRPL
Chain of Phenylethanolamine N-methyltransferase (Homo sapiens) (P11086 whole entry, looked up): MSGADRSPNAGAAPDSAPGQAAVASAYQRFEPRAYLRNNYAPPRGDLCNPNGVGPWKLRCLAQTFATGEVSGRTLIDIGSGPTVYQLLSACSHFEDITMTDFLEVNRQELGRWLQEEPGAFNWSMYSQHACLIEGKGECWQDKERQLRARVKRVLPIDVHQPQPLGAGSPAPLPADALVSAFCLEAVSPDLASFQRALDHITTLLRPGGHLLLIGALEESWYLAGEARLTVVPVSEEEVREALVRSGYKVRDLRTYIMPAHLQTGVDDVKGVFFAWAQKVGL
Chain of Nuclear receptor subfamily 1 group I member 3 (Homo sapiens) (Q14994 whole entry, looked up): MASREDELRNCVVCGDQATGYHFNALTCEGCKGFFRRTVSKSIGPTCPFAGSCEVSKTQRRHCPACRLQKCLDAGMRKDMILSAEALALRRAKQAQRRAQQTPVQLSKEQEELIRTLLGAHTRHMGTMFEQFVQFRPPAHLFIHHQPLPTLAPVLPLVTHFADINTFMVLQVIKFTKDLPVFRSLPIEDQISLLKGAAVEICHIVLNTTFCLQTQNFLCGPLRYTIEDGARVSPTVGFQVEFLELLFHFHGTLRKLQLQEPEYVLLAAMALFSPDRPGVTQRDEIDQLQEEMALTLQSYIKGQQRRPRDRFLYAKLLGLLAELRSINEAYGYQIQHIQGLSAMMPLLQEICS

Take `CNCCc1cnc(CCC(c2ccccc2)c2ccccc2)[nH]1`: the activity was -32.7% in [1] and -3.25% in experiment [2].
Regarding `Nc1ccc2c3c(cccc13)C(=O)NC2=O`, the activity in experiment [1] was -4.84%; in [2] it was 2.54%. Further, the Potency result in experiment [3] was “inactive”.
`C[C@H](NC(=O)/C(C#N)=C/c1ccc(O)c(O)c1)c1ccccc1`: the activity in experiment [1] is -55.4%; in experiment [2] it was -2.26%. The Potency entry in [3] was “inactive”.
On to `CCN1C(=O)C=CC1=O`, for which the outcome in experiment [4] is “inactive”. Besides, in experiment [5], the outcome is “inactive [at 83.3 µM]”. The Potency result in experiment [3] is “inactive”.
On to `N#C/C(=C\c1ccc(O)c(O)c1)C(=O)NCCCNC(=O)/C(C#N)=C/c1ccc(O)c(O)c1`, for which the activity in [1] is -44.4%; in experiment [2], -72.8%. Moreover, the Potency result in [3] was “inactive”.
On the same counts, the results for `COc1cc(/C=C(\C#N)C(=O)c2ccc(O)c(O)c2)cc(I)c1O` are -5.85%, 1.08% and “inactive”.
In the same order, the values of `CN1Cc2sccc2C(c2ccc(O)c(O)c2)C1` (configuration not stated) are -9.55%, 2.33% and “inactive”.
On to `O=C(O)C1=CC(=C(c2ccc(O)c(C(=O)O)c2)c2ccc(O)c(C(=O)O)c2)C=CC1=O`, for which the activity in experiment [1] was -4.1%; in experiment [2], 2.52%. The Potency in experiment [3] is 1260 nM (active).
In the same order, the values of `N#C/C(=C\c1ccc(O)c(O)c1)C(=O)NCCc1ccccc1` are -37.9%, 0.462% and “inactive”.
With `NCC(O)C1CCCCCCC1` (configuration not stated), the activity was -12% in experiment [1] and -45.1% in experiment [2]. Further, the Potency result in [3] is “inactive”.
In the same order, the values of `C[C@@]1(C2CCCC2)Cc2cc(OCC(=O)O)c(Cl)c(Cl)c2C1=O` are -45.2%, 5.32% and “inactive”.
On the same counts, the results for `CN(C)C(=O)/N=N/C(=O)N(C)C` are -6.49%, -4.1% and “inactive”.
On the same counts, the results for `CC1CCN=C(N)S1` (configuration not stated) are -17.8%, -0.769% and “inactive”.
In the case of `O=c1[nH]ccc2c(O)cccc12`, the activity in experiment [1] was -0.246%; in [2], 1.15%. Further, in experiment [3], the Potency entry is “inactive”.
Take `NC(=O)c1ccccc1`: the outcome in [4] and in experiment [5] was “inactive” each time. Besides, the Potency entry in experiment [3] is “inactive”.
For the compound `C=CCN1CCc2cc(O)c(O)cc2C(c2ccccc2)C1` (configuration not stated), the results for the activity in [1] and in [2] were -4.37% and -2.84%, respectively. In experiment [3], the Potency entry was “inactive”.
In the same order, the values of `NS(=O)(=O)c1cccc2c1c([N+](=O)[O-])cc1nc(O)c(O)nc12` are -6.69%, 1.61% and “inactive”.
In the same order, the values of `CCN(CC)CCCCCCCCOC(=O)c1cc(OC)c(OC)c(OC)c1` are -0.607%, 0.819% and “inactive”.
In the case of `CCCC[C@@]1(C2CCCC2)Cc2cc(OCC(=O)O)c(Cl)c(Cl)c2C1=O`, the activity was -66.3% in experiment [1] and 7.03% in experiment [2].
In the same order, the values of `CC(O)C(O)[C@H]1CNc2nc(N)[nH]c(=O)c2N1` (some centres not stated) are -14.2% and -4.71%.
On to `Fc1ccc(CN(C2=NCCN2)c2c(Cl)cccc2Cl)cc1`, for which the activity in experiment [1] was -23.8%; in [2], -2.64%. Also, the Potency entry in experiment [3] is “inactive”.
On the same counts, the results for `N=C(N)SCCc1cnc[nH]1` are -8.2%, -8.19% and “inactive”.
On the same counts, the results for `CCCc1c(OCCCOc2ccc(OCC(=O)O)cc2)ccc(C(C)=O)c1O` are -16.7%, 0.821% and “inactive”.
`Clc1nccc2c1ccc1ccccc12`: the activity is -11.8% in experiment [1] and -6.62% in experiment [2].
Turning to `Cn1c(=O)c2[nH]c(-c3ccc(S(=O)(=O)O)cc3)nc2n(C)c1=O`, the figures for the activity in [1] and in experiment [2] were -17.8% and -5.47%, respectively. Also, in [3], the Potency entry was “inactive”.
On the same counts, the results for `CCCc1c(-c2ccc(O)cc2)nn(-c2ccc(O)cc2)c1-c1ccc(O)cc1` are -57.1%, -22% and “inactive”.
In the same order, the values of `Brc1c(Br)c(Br)c2[nH]cnc2c1Br` are -40.5%, -39.7% and “inactive”.
Take `Oc1cc(O)c2c(c1)O[C@H](c1ccc(O)c(O)c1)[C@@H](O)C2`: the figures for the activity in [1] and in experiment [2] were -7.72% and 7.68%, respectively. Moreover, the outcome in experiment [4] and in experiment [5] was “inactive” in each case. Besides, the Potency entry in experiment [3] was “inactive”.
In the case of `NC/C=C\C(=O)O`, the activity was -7.89% in experiment [1] and 2.22% in experiment [2].
Consider `O=C(O)Cc1ccc(O)c(O)c1`, for which the figures for the activity in [1] and in [2] were 0.212% and 4.32%, respectively. Moreover, the Potency entry in experiment [3] was “inactive”.
In the same order, the values of `C[C@](Cc1ccc(O)c(O)c1)(NN)C(=O)O` are -8.36%, 2.39% and “inactive”.
For the compound `C=CCN1CCc2c(cc(O)c(O)c2Cl)C(c2ccccc2)C1` (configuration not stated), the activity in [1] was -9.01%; in experiment [2] it was 8.41%. Besides, in experiment [3], the Potency result was “inactive”.
On the same counts, the results for `CC[C@@H]1Cc2cc(O)ccc2C2=C1c1ccc(O)cc1C[C@H]2CC` are -26.8%, -50.4% and “inactive”.
Take `C=CCN1CCc2c(cc(O)c(O)c2Br)[C@@H](c2ccccc2)C1`: the activity in experiment [1] was -9.94%; in experiment [2], -1.34%. In addition, the Potency entry in [3] is “inactive”.
With `O=C(O)/C=C/c1ccc(O)c(O)c1`, the activity in experiment [1] is -14.8%; in [2] it was -0.851%. The outcome in [6], in experiment [7], in [8] and in experiment [9] was “inactive” each time. Moreover, the Potency entry in [3] was “inactive”.
Turning to `N[C@H]1CONC1=O`, the outcome in [4] was “inactive”.
As to `C=C1C[C@@]23CC[C@H]4[C@@](C)(CCC[C@@]4(C)C(=O)OC4OC(CO)C(O)C(O)C4O)[C@@H]2CC[C@]1(OC1OC(CO)C(O)C(O)C1OC1OC(CO)C(O)C(O)C1O)C3` (some centres not stated), the outcome in experiment [6], in experiment [7], in experiment [8], in experiment [9] and in [10] was “inactive” each time.
